Measured values as given in PubChem BioAssay (Tox21).
Inconclusive results are not listed. Where a call stands in place of a potency, no number is given. Active and inactive are the calls of the source. Unless noted, calls come from the whole dose curve.

Tests used:
[1] = target: Estrogen receptor beta (Homo sapiens) (UniProt Q92731); test: qHTS assay to identify small molecule agonists of the estrogen receptor beta (ER-beta) signaling pathway (AID 1259377; active = well fitted activation curve with a large enough effect in the signal ratio in the repeat runs, not every such curve was filed as active; the % refers to the signal ratio)
Sequence of Estrogen receptor beta (Homo sapiens) (Q92731 whole entry, looked up): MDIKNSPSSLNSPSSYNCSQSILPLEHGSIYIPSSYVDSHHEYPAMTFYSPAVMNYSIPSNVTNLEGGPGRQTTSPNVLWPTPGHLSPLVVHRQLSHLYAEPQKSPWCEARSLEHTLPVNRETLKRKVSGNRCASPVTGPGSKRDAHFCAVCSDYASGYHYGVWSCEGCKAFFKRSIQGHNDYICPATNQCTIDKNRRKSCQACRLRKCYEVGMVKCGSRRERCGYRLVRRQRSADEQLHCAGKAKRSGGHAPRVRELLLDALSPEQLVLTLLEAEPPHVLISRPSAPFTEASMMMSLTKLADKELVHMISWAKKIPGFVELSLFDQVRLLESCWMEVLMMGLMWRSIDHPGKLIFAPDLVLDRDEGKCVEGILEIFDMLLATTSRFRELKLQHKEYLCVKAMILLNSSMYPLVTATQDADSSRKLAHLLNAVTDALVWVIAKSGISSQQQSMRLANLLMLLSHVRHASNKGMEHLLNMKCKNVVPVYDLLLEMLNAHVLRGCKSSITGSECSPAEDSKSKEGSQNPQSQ
In short: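 ER-beta-UAS-bla HEK293T cells in medium with 2% charcoal-stripped FBS were exposed to compounds for 16 h at 37C. Beta-lactamase reporter activity was read as fluorescence after 2 h with LiveBLAzer B/G FRET substrate at room temperature.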

[2] = target: Estrogen receptor beta (Homo sapiens) (UniProt Q92731); test: qHTS assay to identify small molecule antagonists of the estrogen receptor beta (ER-beta) signaling pathway (AID 1259378; active = well fitted inhibition curve with a large enough effect in the signal ratio in the repeat runs, not every such curve was filed as active; the % refers to the signal ratio)
In short: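 ER-beta-UAS-bla HEK293T cells in 2% charcoal-stripped FBS medium treated with compound plus 1nM final 17-beta-estradiol for 16 hr at 37C. Beta-lactamase reporter read by FRET substrate fluorescence after 2 hours at room temperature.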

[3] = qHTS assay to identify small molecule agonists of the androgen receptor (AR) signaling pathway in the presence of an antagonist - cell viability counter screen (AID 1259379; active = well fitted curve in the direction sought with a large enough effect in the repeat runs; an effect the other way counts as inactive or inconclusive; note: series mostly up to about 92 µM; nearly all actives have a fitted effect of over 25% in size)
In short: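 MDA-kb2 human breast carcinoma cells (stable MMTV-luciferase, AR/GR responsive) were seeded 3,000 cells/well, pre-incubated 5 hr at 37C without CO2, then given 3.0uM nilutamide and compounds at 15 concentrations for 16 hr. Viability was read by CellTiter-Fluor fluorescence.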

[4] = qHTS assay to identify small molecule agonists of the estrogen receptor beta (ER-beta) signaling pathway - cell viability counter screen (AID 1259380; active = well fitted curve in the direction sought with a large enough effect in the repeat runs; an effect the other way counts as inactive or inconclusive; note: nearly all actives have a fitted effect of over 30% in size)
In short: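 ER-beta-UAS-bla HEK293T cells in medium with 2% charcoal-stripped FBS were preincubated 6 hr at 37C, dosed with compound in DMSO for 16 hr, then after the bla read, CellTiter-Glo was added for 30 min at room temperature; luminescence recorded.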

[5] = target: Androgen receptor (Homo sapiens) (UniProt P10275); test: qHTS assay to identify small molecule agonists of the androgen receptor (AR) signaling pathway in the presence of an antagonist (AID 1259381); note: nearly all actives have a fitted effect of over 15% in size
Sequence of Androgen receptor (Homo sapiens) (P10275 whole entry, looked up): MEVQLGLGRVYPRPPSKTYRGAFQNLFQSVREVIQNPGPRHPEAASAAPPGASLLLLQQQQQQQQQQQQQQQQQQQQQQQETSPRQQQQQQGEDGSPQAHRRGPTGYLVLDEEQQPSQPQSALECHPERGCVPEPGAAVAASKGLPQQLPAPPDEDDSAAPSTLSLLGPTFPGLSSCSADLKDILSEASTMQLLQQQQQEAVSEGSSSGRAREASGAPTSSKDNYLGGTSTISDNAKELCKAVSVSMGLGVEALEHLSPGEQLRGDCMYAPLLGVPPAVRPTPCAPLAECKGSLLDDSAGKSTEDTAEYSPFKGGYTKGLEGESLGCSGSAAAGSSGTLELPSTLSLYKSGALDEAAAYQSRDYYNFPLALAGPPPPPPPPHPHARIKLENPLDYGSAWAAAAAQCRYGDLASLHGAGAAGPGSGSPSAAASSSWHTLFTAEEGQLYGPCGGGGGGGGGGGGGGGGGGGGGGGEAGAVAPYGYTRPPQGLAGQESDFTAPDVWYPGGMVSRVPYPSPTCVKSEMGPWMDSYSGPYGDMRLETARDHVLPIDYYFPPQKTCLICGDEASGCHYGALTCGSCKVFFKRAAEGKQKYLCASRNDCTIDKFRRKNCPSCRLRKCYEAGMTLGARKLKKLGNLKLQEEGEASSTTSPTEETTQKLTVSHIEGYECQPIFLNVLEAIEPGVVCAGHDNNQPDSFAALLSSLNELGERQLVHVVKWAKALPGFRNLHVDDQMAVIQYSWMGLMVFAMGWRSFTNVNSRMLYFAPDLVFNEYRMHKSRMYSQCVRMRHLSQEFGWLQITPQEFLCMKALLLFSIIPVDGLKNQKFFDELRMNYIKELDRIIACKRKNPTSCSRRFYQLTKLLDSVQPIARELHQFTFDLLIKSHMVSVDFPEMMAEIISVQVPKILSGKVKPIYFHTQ
In short: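 MDA-kb2 human breast carcinoma cells carrying an MMTV-luciferase reporter (AR- and GR-responsive) were treated with compounds at 15 concentrations plus 3.0uM final nilutamide for 16hr at 37C without CO2; luminescence was read after ONE-Glo addition.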

[6] = target: Estrogen receptor (Homo sapiens) (UniProt P03372); test: qHTS assay to identify small molecule agonists of the estrogen receptor alpha (ER-alpha) signaling pathway in the presence of an antagonist (AID 1259383); note: top concentration of the series differs between compounds; nearly all actives have a fitted effect of over 15% in size
Sequence of Estrogen receptor (Homo sapiens) (P03372 whole entry, looked up): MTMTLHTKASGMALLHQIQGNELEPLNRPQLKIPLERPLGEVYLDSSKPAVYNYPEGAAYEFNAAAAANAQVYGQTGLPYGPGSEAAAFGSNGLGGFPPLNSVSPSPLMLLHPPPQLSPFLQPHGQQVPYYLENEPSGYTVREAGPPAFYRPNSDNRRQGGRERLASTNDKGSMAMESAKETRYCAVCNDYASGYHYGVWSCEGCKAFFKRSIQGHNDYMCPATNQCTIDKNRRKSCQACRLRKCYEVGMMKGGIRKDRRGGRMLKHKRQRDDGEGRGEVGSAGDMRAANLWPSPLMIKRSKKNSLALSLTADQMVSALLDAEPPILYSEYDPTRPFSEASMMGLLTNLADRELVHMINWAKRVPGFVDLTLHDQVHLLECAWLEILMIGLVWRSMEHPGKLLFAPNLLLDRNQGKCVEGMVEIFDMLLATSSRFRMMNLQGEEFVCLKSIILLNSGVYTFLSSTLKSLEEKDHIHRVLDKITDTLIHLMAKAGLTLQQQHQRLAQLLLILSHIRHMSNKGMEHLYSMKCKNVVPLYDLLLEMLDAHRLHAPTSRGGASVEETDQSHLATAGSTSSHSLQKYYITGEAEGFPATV
In short: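 VM7Luc4E2 cells (endogenous full-length ER-alpha, 4×ERE-luciferase) were precultured 5 days in phenol red-free medium with 10% charcoal-stripped FBS, given 10.0nM ICI-182,780 (final), then treated with compounds at 15 concentrations for 22hr at 37C; luminescence read with ONE-Glo.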

[7] = qHTS assay to identify small molecule agonists or antagonists of the thyroid stimulating hormone receptor (TSHR) signaling pathway - wild type cell line counter screen (AID 1259384)
In short: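 Wild-type Hek293 cells, 800/well, 18 h at 37C, then compound with Ro20-1724 for 30 min RT. cAMP by HTRF (cAMP-d2/anti-cAMP cryptate), 1 h RT, fluorescence read. 15 concentrations, triplicates.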

[8] = target: Thyrotropin receptor (Homo sapiens) (UniProt P16473); test: qHTS assay to identify small molecule antagonists of the thyroid stimulating hormone receptor (TSHR) signaling pathway (AID 1259385); note: nearly all actives have a fitted effect of over 20% in size
Sequence of Thyrotropin receptor (Homo sapiens) (P16473 whole entry, looked up): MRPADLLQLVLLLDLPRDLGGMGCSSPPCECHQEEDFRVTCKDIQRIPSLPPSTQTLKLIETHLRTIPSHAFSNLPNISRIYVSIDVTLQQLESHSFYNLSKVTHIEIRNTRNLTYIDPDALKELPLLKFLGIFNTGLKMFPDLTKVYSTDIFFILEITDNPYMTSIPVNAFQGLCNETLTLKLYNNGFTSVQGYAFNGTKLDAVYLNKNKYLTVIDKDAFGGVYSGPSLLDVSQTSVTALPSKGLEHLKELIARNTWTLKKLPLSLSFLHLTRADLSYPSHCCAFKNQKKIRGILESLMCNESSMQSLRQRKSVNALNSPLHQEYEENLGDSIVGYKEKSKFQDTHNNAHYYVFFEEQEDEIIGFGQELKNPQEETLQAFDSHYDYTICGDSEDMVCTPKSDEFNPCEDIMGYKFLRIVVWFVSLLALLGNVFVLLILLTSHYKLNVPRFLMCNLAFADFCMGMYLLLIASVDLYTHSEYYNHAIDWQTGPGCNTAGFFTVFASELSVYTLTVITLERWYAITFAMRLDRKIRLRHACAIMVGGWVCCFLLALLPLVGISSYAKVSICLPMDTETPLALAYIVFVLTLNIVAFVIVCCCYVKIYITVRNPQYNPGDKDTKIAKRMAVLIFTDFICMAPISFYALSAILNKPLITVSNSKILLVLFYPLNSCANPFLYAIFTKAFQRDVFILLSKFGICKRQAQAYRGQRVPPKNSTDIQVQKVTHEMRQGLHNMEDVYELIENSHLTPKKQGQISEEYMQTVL
In short: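 TSHR-HEK293 cells (800/well) plated 18 h, then compounds with Ro20-1724 and TSH at 1.5 ng/mL final, 30 min at room temperature. cAMP quantified by HTRF (cAMP-d2/anti-cAMP-cryptate, 1 h); 15 concentrations in triplicate.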

[9] = qHTS assay to identify small molecule antagonists of the progesterone receptor (PR) signaling pathway - cell viability counter screen (AID 1346798; active = well fitted curve in the direction sought with a large enough effect in the repeat runs; an effect the other way counts as inactive or inconclusive; note: series mostly up to about 92 µM; nearly all actives have a fitted effect of over 50% in size)
In short: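 PR-UAS-bla HEK293T cells, 3,000/well in 2% charcoal-stripped FBS medium, dosed with compounds plus R5020 agonist and incubated 16 h at 37C. Viability then measured in the same wells by CellTiter-Glo luminescence after 30 min at RT.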

[10] = qHTS assay to identify small molecule antagonists of the TGF-beta/Smad signaling pathway - cell viability counter screen (AID 1346824; active = well fitted curve in the direction sought with a large enough effect in the repeat runs; an effect the other way counts as inactive or inconclusive; note: nearly all actives have a fitted effect of over 50% in size)
In short: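 SBE-bla HEK 293T cells, incubated overnight, then compound plus 0.25 ng/mL TGF-beta1 (stock added) for 5 hr at 37 C. Viability was read in the same wells by CellTiter-Glo luminescence after 30 min at room temperature.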

[11] = qHTS assay to identify small molecule agonists of the TGF-beta/Smad signaling pathway - cell viability counter screen (AID 1346829; active = well fitted curve in the direction sought with a large enough effect in the repeat runs; an effect the other way counts as inactive or inconclusive; note: top concentration of the series differs between compounds; nearly all actives have a fitted effect of over 45% in size)
In short: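 After overnight seating at 37 C and 5% CO2, reporter cells got compounds for 5 hr and FRET substrate for 2 hr; cell viability then came from CellTiter-Glo luminescence.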

[12] = qHTS assay to identify small molecule agonists of the TGF-beta/Smad signaling pathway (AID 1346859; active = well fitted activation curve with a large enough effect in the signal ratio in the repeat runs, not every such curve was filed as active; the % refers to the signal ratio; note: series mostly up to about 77 µM)
In short: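 SBE-bla HEK293T cells plated overnight, then compound exposure for 5 h at 37 C. Beta-lactamase reporter read with LiveBLAzer B/G FRET substrate after 2 h at room temperature, fluorescence at 405 nm excitation, 460/530 nm emission.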

[13] = target: Thyrotropin-releasing hormone receptor (Homo sapiens) (UniProt P34981); test: qHTS assay to identify small molecule antagonists of the thyrotropin-releasing hormone receptor (TRHR) signaling pathway (AID 1346877; active = well fitted inhibition curve with a large enough effect in the repeat runs, not every such curve was filed as active; note: series mostly up to about 51 µM)
Sequence of Thyrotropin-releasing hormone receptor (Homo sapiens) (P34981 whole entry, looked up): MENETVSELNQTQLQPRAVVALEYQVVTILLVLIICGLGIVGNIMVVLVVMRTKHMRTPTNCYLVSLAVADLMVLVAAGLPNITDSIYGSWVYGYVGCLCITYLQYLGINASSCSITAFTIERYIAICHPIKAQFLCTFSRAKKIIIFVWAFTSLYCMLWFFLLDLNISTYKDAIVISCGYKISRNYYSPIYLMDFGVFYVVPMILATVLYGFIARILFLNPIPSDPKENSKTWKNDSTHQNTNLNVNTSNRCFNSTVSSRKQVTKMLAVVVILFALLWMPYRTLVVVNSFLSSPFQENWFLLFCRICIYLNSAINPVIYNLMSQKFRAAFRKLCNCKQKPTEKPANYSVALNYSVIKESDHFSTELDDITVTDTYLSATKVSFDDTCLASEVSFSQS
In short: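 TRHR-expressing HEK293 cells were seeded, cultured 18 h at 37 °C, then loaded with calcium dye for 2 h. Compounds were pre-incubated 5 min at room temperature before 1 nM TRH (final) was added, and kinetic fluorescence was recorded for 3 min.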

[14] = target: Thyrotropin-releasing hormone receptor (Homo sapiens) (UniProt P34981); test: qHTS assay to identify small molecule agonists of the thyrotropin-releasing hormone receptor (TRHR) signaling pathway (AID 1346891); note: series mostly up to about 58 µM
In short: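 HEK293 cells expressing TRHR plated 18 h at 37 C/5% CO2, calcium dye-loaded 2 h at 37 C, then compound added (agonist mode); kinetic calcium fluorescence read 3 min at 1 s intervals; 15 concentrations in triplicate.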

[15] = qHTS assay to identify small molecule antagonists of the estrogen receptor beta (ER-beta) signaling pathway - cell viability counter screen (AID 1259382; active = well fitted curve in the direction sought with a large enough effect in the repeat runs; an effect the other way counts as inactive or inconclusive; note: series mostly up to about 92 µM; nearly all actives have a fitted effect of over 55% in size)
In short: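 ER-beta-UAS-bla HEK293T cells (2,000/well, 2% charcoal-stripped FBS) were pre-incubated 6 hr at 37C, then given compound plus 1nM final 17-beta-estradiol for 16 hr. Viability was read in the same wells by CellTiter-Glo luminescence after 30 min at room temperature.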

[16] = qHTS assay to identify small molecule agonists of the estrogen receptor alpha (ER-alpha) signaling pathway in the presence of an antagonist - cell viability counter screen (AID 1259386; active = well fitted curve in the direction sought with a large enough effect in the repeat runs; an effect the other way counts as inactive or inconclusive;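 note: series mostly up to about 92 µM; cells exposed to compounds for 22 h at 37 °C before the viability read; nearly all actives have a fitted effect of over 30% in size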)
In short: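 VM7Luc4E2 cells (endogenous full-length ER-alpha, 4×ERE-luciferase) were held 5 days in phenol red-free medium with 10% charcoal-stripped FBS, plated, then given 10.0nM ICI-182,780 and compounds at 15 concentrations for 22hr at 37C; viability read by CellTiter-Fluor fluorescence.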

[17] = target: Progesterone receptor (Homo sapiens) (UniProt P06401); test: qHTS assay to identify small molecule agonists of the progesterone receptor (PR) signaling pathway (AID 1346784); note: nearly all actives have a fitted effect of over 30% in size
Sequence of Progesterone receptor (Homo sapiens) (P06401 whole entry, looked up): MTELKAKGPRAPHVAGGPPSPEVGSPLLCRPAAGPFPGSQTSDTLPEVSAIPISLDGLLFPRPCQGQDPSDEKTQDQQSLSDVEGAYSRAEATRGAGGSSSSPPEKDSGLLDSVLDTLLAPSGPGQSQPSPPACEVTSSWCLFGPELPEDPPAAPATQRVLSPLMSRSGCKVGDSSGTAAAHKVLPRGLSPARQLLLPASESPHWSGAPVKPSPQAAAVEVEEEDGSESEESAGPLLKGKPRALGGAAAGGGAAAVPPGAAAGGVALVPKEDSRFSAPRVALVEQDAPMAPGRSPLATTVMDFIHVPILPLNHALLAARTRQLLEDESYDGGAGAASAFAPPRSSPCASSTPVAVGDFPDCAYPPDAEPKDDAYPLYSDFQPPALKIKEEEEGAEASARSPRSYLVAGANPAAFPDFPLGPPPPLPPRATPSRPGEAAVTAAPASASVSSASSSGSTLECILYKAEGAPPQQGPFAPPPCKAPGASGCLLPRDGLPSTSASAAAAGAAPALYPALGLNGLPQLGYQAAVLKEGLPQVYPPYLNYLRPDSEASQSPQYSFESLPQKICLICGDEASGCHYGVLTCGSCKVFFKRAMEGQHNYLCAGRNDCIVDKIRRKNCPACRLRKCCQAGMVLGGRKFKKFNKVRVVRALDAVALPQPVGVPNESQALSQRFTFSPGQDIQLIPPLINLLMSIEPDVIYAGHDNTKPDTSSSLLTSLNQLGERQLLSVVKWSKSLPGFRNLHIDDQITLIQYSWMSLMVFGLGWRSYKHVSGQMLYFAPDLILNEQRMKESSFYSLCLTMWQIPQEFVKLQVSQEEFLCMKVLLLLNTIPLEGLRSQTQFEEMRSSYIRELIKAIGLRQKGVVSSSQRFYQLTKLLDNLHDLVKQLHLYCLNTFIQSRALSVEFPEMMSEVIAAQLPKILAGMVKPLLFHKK
In short: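 PR-UAS-bla HEK 293T cells (beta-lactamase reporter under UAS) in 2% charcoal-stripped FBS, dosed with 23 nL compound after 6 hr, incubated 16hr at 37C. LiveBLAzer B/G FRET substrate added, fluorescence read after 2 hours.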

[18] = target: Progesterone receptor (Homo sapiens) (UniProt P06401); test: qHTS assay to identify small molecule antagonists of the progesterone receptor (PR) signaling pathway (AID 1346795; active = well fitted inhibition curve with a large enough effect in the signal ratio in the repeat runs, not every such curve was filed as active; the % refers to the signal ratio)
In short: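 PR-UAS-bla HEK293T cells with beta-lactamase reporter under UAS control, in 2% charcoal-stripped FBS, treated with compounds plus 1 nM promegestone (R5020, final) for 16 hr at 37C. Read-out: FRET beta-lactamase substrate fluorescence after 2 hr at room temperature.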

[19] = qHTS assay to identify small molecule agonists of the progesterone receptor (PR) signaling pathway - cell viability counter screen (AID 1346799); note: nearly all actives have a fitted effect of over 45% in size
In short: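 Counter screen in the PR-UAS-bla HEK293T wells (2% charcoal-stripped FBS, 16 h compound exposure at 37 C) after the bla read. CellTiter-Glo added, 30 min at room temperature, luminescence read as cell viability.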

[20] = qHTS assay to identify small molecule antagonists of the sonic hedgehog signaling (Shh) pathway (AID 1259369); note: nearly all actives have a fitted effect of over 45% in size; note: potency is the fitted concentration of half-maximal effect
In short: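 NIH/3T3-derived 3T3Gli1-Luc cells with stably integrated Gli1-Luc reporter were preincubated 4hr at 37 C, then given compounds in DMSO plus Shh conditioned medium and incubated 24hr. Firefly luciferase luminescence read after 30min reagent at room temperature.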

SMILES | outcome [1] | Potency [2] | Potency [3] | Potency [4] | Potency [5] | Potency [6] | Potency [7] | Potency [8] | Potency [9] | Potency [10] | outcome [11] | outcome [12] | outcome [13] | outcome [14] | Potency [15] | Potency [16] | Potency [17] | Potency [18] | Potency [19] | Potency [20]
O=C1OC(CCN2CCCCC2)OC1(c1ccccc1)c1ccccc1 (configuration not stated) | inactive | inactive | inactive | inactive | inactive | inactive | inactive | inactive | inactive | inactive | inactive | inactive | inactive | inactive |  |  |  |  |  | 
COC(=O)C1=CCCN(C)C1 | inactive | inactive | inactive | inactive |  | inactive | inactive | inactive | inactive | inactive | inactive | inactive |  |  | inactive | inactive | inactive | inactive | inactive | 
CC(C)CC#N |  |  | inactive |  | inactive | inactive | inactive | inactive | inactive | inactive | inactive | inactive | inactive | inactive | inactive | inactive | inactive | inactive | inactive | inactive
CNC(=O)N(C)c1nc2ccccc2s1 |  |  | inactive |  |  |  | inactive | inactive | inactive | inactive | inactive | inactive | inactive | inactive |  | inactive | inactive |  | inactive | inactive
Nc1cc(Cl)ccc1O |  |  | inactive |  |  | inactive | inactive | inactive | inactive | inactive | inactive | inactive | inactive | inactive | inactive |  | inactive |  | inactive | 1.67 µM (active)
CCOP(=S)(Oc1cnc(C(C)(C)C)nc1)OC(C)C (configuration not stated) |  |  | inactive |  |  |  | inactive |  | inactive | inactive | inactive |  |  |  | inactive |  | inactive | inactive | inactive | inactive
CCN(CC)C(C)C(=O)c1ccccc1 (configuration not stated) |  |  | inactive |  | inactive | inactive | inactive | inactive | inactive | inactive | inactive | inactive | inactive | inactive | inactive | inactive | inactive | inactive | inactive | inactive
NC(=O)c1cc([N+](=O)[O-])cc([N+](=O)[O-])c1 |  |  | inactive |  |  | inactive | inactive | inactive | inactive | inactive | inactive |  | inactive | inactive | inactive | inactive | inactive | inactive | inactive | inactive
CC(C(O)c1ccccc1)N(C)C/C=C/c1ccccc1 (configuration not stated) |  |  | inactive |  | inactive | inactive | inactive |  | inactive | inactive | inactive | inactive |  |  | inactive | inactive | inactive |  | inactive | inactive
CC1=C(C(=O)Nc2ccccc2)S(=O)(=O)CCO1 |  |  | inactive |  |  | inactive | inactive | inactive |  | inactive | inactive | inactive |  |  | inactive |  | inactive |  |  | 3.06 µM (active)
CCCCCCBr |  |  | inactive | inactive |  |  | inactive | inactive | inactive | inactive | inactive | inactive |  |  |  | inactive |  |  | inactive | inactive
Cc1cc(C)nc(Nc2ccccc2)n1 |  |  | inactive |  |  | inactive | inactive | inactive | inactive | inactive | inactive | inactive | inactive | inactive | inactive | inactive | inactive |  | inactive | inactive
O=[N+]([O-])c1cccc2c([N+](=O)[O-])cccc12 |  |  |  |  | inactive |  | inactive | inactive |  | inactive | inactive | inactive | inactive | inactive |  | inactive |  | inactive |  | inactive
CNC(=O)Oc1cccc(C(C)C)c1 |  |  | inactive | inactive |  |  | inactive | inactive | inactive | inactive | inactive | inactive | inactive | inactive | inactive | inactive | inactive | inactive | inactive | inactive
